ssDAF-12 act: S. stercoralis DAF-12 nuclear receptor activators, primary screen, cell-based, luminescence, HEK293, GRIP1 co-expression, lit1-tk-luc; Nuclear hormone receptor DAF-12 (Strongyloides stercoralis); HEK293 ssDAF-12/GRIP1 lit1-tk-luc reporter; % of 3 µM dafachronic acid response; activation, % at 6.8 µM; actives 1% (n = 370,000); AID 652126, 2013;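 active means activation above the mean over all tested compounds plus 3 SD, cut at about 0.9% in these data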;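 further: 0% = DMSO-only wells and 100% = 3 µM delta7-dafachronic acid wells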
hcDAF12 agonist: H. contortus DAF-12 nuclear receptor activators, primary screen, cell-based, luminescence, HEK293, lit1-tk-luc reporter; HEK293 hcDAF-12 lit1-tk-luc reporter; 0% DMSO, 100% Δ7-dafachronic acid; activation, % at 6.8 µM; actives 1.4% (n = 370,000);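 active means activation above the mean of all tested compounds plus 3 SD, cut at about 5.5% in these data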;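 further: 100% = response to 3 µM Δ7-dafachronic acid high control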
DAX1 inh-1: DAX1 (NR0B1) inhibitors, primary screen, cell-based, HEK293, Gal4-DAX1, luciferase luminescence; HEK293 Gal4-DAX1 luciferase reporter; AID 504766, 2011; actives 0.99% (n = 340,000); Nuclear receptor subfamily 0 group B member 1 (Homo sapiens), P51843; inhibition, % at 6.75 µM;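 active means inhibition above the mean over all tested compounds plus 3 SD, cut at about 4.2% in these data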;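 further: 0% = DAX1-transfected cells with DMSO and 100% = empty-vector control cells with DMSO; inhibition shows as a rise in luminescence from relieved DAX1 repression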
Target sequence (P51843 207-470 limits assumed): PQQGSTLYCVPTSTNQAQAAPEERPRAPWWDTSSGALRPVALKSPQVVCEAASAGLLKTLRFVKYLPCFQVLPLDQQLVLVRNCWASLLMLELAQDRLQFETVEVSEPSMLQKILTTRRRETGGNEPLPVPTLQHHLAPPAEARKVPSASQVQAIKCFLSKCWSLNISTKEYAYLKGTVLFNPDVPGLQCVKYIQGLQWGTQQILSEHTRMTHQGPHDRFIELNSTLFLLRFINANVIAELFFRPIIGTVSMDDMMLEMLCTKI
AHR activator: AHR activators, primary screen, cell-based, luminescence, luciferase reporter, human; Aryl hydrocarbon receptor (Homo sapiens), P35869; AHR-responsive luciferase reporter cells; activation, % at 5 µM; actives 2.5% (n = 320,000); in the data active means activation above about 47%;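 further: 0% = vehicle wells and 100% = reference agonist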
DAX1 inh-2: DAX1 (NR0B1) inhibitors on StAR promoter, primary screen, cell-based, luminescence, SF-1 (NR5A1), full-length DAX-1 | AID 652010, 2013 | HEK293T StAR-luciferase reporter, SF-1/DAX-1 repression relief | actives 1.1% (n = 370,000) | inhibition, % at 6.8 µM;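 active means inhibition above the mean over all tested compounds plus 3 SD, cut at about 3.6% in these data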;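 further: 0% = DAX-1 cells with DMSO and 100% = cells lacking DAX-1 with DMSO; higher inhibition means more luminescence from relief of DAX-1 repression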
hgDAF12 agonist: H. glycines DAF-12 receptor agonists, primary screen, cell-based, luminescence, HEK293, GAL4 fusion, UAS-luciferase | Nuclear hormone receptor DAF-12 (Heterodera glycines), GAL4 fusion | HEK293 GAL4-hgDAF12 UAS-luciferase reporter, agonist luminescence; normalized to butyrate control | activation, % at 6.8 µM | actives 1.8% (n = 370,000) | AID 687014, 2013;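 active means activation above a cutoff set at the mean of all screened compounds plus 3 SD, cut at about 10% in these data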;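 further: 0% = DMSO wells and 100% = sodium butyrate wells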
LXR ag: LXR agonists, Gal4 luciferase reporter, confirmation, counter-screen for hcDAF-12 agonist project, cell-based, luminescence, HEK293, H. contortus campaign; 3,400 tested, under 10 active; shares compounds with hcDAF12 agonist; AID 743027, 2013; activation, % at 6.8 µM; HEK293 Gal4-LXR tk-luc reporter, 24 h; normalized: DMSO 0%, positive control 100%;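 active means mean percent activation of the reporter above a cutoff set as the average over tested compounds plus their standard deviation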
hcDAF12 conf: H. contortus DAF-12 receptor agonists, confirmation, cell-based, luminescence, HEK293, lit1-tk-luc, triplicate | shares compounds with hcDAF12 agonist | HEK293 hcDAF-12 lit1-tk-luc reporter; % of Δ7-dafachronic acid response | activation, % at 6.8 µM | actives 61% (n = 3,400) | AID 743032, 2013;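 active means mean activation across triplicate tests above the threshold derived from the earlier primary screen, cut at about 5.5% in these data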;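 further: 0% = DMSO only wells and 100% = 3 µM Δ7-dafachronic acid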
* hit, by the source's call; nt = no result shown. In the library only some 5.7% were active in any assay of this set; here they are far more common.

SMILES | ssDAF-12 act | hcDAF12 agonist | DAX1 inh-1 | AHR activator | DAX1 inh-2 | hgDAF12 agonist | LXR ag | hcDAF12 conf
C/C(=N\NC(=O)c1n[nH]c2c1CCC2)c1ccco1 | 0 | 11* | nt | 15 | 1 | 8 | 1 | 5
Cc1c(C(=O)Nc2cccnc2Cl)oc2ccccc12 | 1 | 6.7* | 2 | 38 | 1 | 9 | 1 | 6.8*
CCN1CCCC1CNS(=O)(=O)c1cccc(C(F)(F)F)c1 (configuration not stated) | -2 | 1 | 0 | 1 | 1 | 3 | nt | nt
CC(C)(C)NC(=O)CSc1nc(-c2ccc(F)cc2)cs1 | -1 | 7.2* | 3 | 16 | 3 | 12* | 1 | 5
CCn1c(=NC(=O)c2ccco2)sc2cccc(F)c21 | 1 | 12* | 2 | 36 | 2 | 13* | 1 | 8.4*
CC(=O)Nc1ccc(NC(=O)/C=C/c2ccc3c(c2)OCO3)cc1 | -1 | -1 | 1 | 1 | 0 | 6 | nt | nt
CCCCN(C(=O)c1cccc(S(=O)(=O)N2CCOCC2)c1)c1c(N)n(CCC)c(=O)[nH]c1=O | -1 | 8.2* | 3 | 3 | 0 | 2 | 0 | 2
OC(CNCC1COc2ccccc2O1)COc1ccccc1F (configuration not stated) | -1 | 0 | 1 | 0 | 0 | 0 | nt | nt
CN(C)c1cccc(NC(=O)c2ccco2)c1 | -1 | 6.7* | 0 | 27 | 0 | 0 | 0 | 5
Cc1ccn2cc(CSc3ccccc3)nc2c1 | 0 | 6.6* | 2 | -3 | 2 | 12* | 1 | 5
Cc1csc(NC(=O)C2COc3ccccc3O2)n1 (configuration not stated) | 0 | 7.0* | -2 | 8 | 3 | 7 | 1 | 5
Cc1nc2sc(C(c3ccco3)N3CCN(c4ccccc4F)CC3)c(O)n2n1 (configuration not stated) | -1 | 1 | -1 | -2 | 0 | 0 | nt | nt
CCOC(=O)C1=C(N)N2C(=O)C(C)SC2=C(C(=O)OCC)C1c1ccccc1 (configuration not stated) | -1 | 0 | -1 | 1 | 0 | -1 | nt | nt
COc1ccc(C(=O)O/N=C(\N)c2cccc(C)c2)cc1OC | 0 | 0 | 3 | -1 | 0 | 2 | nt | nt
O=C(Nc1nnc(-c2ccccc2)s1)c1ccc(F)cc1 | -1 | 6.7* | 0 | 1 | 0 | 3 | 0 | 2
CC(=O)c1cccc(Nc2nc(-c3sc(C)nc3C)cs2)c1 | -2 | -5 | -3 | -2 | -1 | -2 | nt | nt
CCn1c(=N)n(CC(=O)c2ccc(Cl)c(Cl)c2)c2ccccc21 | 1 | 9.5* | 2 | 65* | 1 | 8 | 1 | 5.8*
CCOC(=O)C1=C(CSc2nc(-c3ccccc3)ccc2C#N)OC(N)=C(C#N)C1c1cccnc1 (configuration not stated) | 1.3* | 7.2* | 2 | 32 | 3 | 12* | 1 | 9.4*
CCOc1ccc(C2N(c3ccc(Cl)cc3)C(=O)C3CCCN32)cc1OC (configuration not stated) | -1 | 2 | 1 | 3 | 2 | 1 | nt | nt
COc1ccc(-c2nnc3c4ccccc4c(C)nn23)cc1 | 1 | 6.7* | 2 | 20 | 1 | 7 | 0 | 5.7*
CC(C)(C)c1ccc(C(=O)NC(=O)COC(=O)CCS(=O)(=O)c2ccccc2)cc1 | -1 | 0 | 1 | 1 | 1 | 0 | nt | nt
CCOC(=O)CSC1=C(C#N)C(c2ccccc2OC)CC(=O)N1 (configuration not stated) | -1 | -2 | 0 | 5 | -2 | -1 | nt | nt
Cc1occc1C(=O)NC1CCCCCC1 | 0 | 1 | 0 | 18 | 1 | 2 | nt | nt
Oc1csc(Cc2nc(-c3ccc(Br)cc3)cs2)n1 | 0 | 8.8* | 2 | 78* | 2 | 12* | 0 | 7.6*
Cc1c(C(=O)Nc2nc3ccccc3[nH]2)oc2c(Cl)cccc12 | 1.0* | 8.7* | 0 | 66* | 1 | 3 | 1 | 9.2*
SMILES | ssDAF-12 act | hcDAF12 agonist | DAX1 inh-1 | AHR activator | DAX1 inh-2 | hgDAF12 agonist | LXR ag | hcDAF12 conf
COCCn1nnnc1C(C(C)C)N(Cc1cccnc1)Cc1cc2cc(OC)ccc2[nH]c1=O (configuration not stated) | -2 | 1 | 1 | 11 | -1 | -1 | nt | nt
CN(C)c1ccc(N=Nc2ccccc2Br)cc1 | 1.6* | 20* | 0 | 53* | 3 | 12* | 2 | 19*
C[C@@H]1COc2cc(N3CCCC3)ccc2S(=O)(=O)N1C | -1 | 2 | nt | nt | 0 | -1 | nt | nt
Cc1ccc(Nc2nc(NCCO)nc(N3CCCC3)n2)cc1 | -2 | -3 | 0 | 28 | -1 | 0 | nt | nt
Cc1ccc(-c2nc3ccccc3s2)cc1S(=O)(=O)N1CCCC1 | nt | nt | 0 | 2 | nt | nt | nt | nt
c1ccc(COc2ccc(OCCCN3CCCC3)cc2)cc1 | 0 | 7.3* | 0 | 0 | 4.4* | 8 | 1 | 9.4*
CCCC(=O)Nc1cc(-c2nc3ncccc3o2)ccc1C | -2 | 0 | 0 | 17 | 0 | -2 | nt | nt
O=C(Nc1ccccn1)c1ccc(=O)[nH]n1 | -1 | 1 | 0 | 1 | 0 | 1 | nt | nt
O=C(CSc1c[nH]c2ccccc12)NCC1CCCO1 (configuration not stated) | 1.5* | 9.6* | 1 | 15 | -1 | 0 | 0 | 4
O=C(Nc1ccccc1O)c1ccc([N+](=O)[O-])cc1 | 1.4* | 7.0* | 0 | 70* | 1 | 6 | 0 | 3
CCCc1cc(C(=O)Nc2cccc(Cl)c2)no1 | -1 | 9.4* | 1 | -2 | 1 | 8 | 1 | 3
CCCn1c(/N=C/c2ccccc2O)nc2ccccc21 | -1 | -2 | 1 | 11 | -1 | 0 | nt | nt
CCOc1ccc(C(=O)NCCc2ccccc2)cc1 | 0 | 6.6* | -2 | -6 | 5.7* | 7 | 1 | 9.2*
